From PubChem BioAssay (NCATS) come the findings set out here.

Inconclusive results are not listed. Unmarked numbers belong to inactive results. Activity calls are given as the source filed them. Unless noted, calls come from the whole dose curve; as a rule, active = well fitted curve in the direction sought with a large enough effect; inconclusive = small, poorly fitted or top-dose-only effect, or another doubt; inactive = no such curve, though single readings can be large; an effect the other way counts as inactive or inconclusive. Where a SMILES comes first, the peptide text is derived from it. The star is where a group is joined. Hexanoyl = CCCCCC(=O)*

Test [1] has as its target Calcium and integrin-binding protein 1 (Homo sapiens) (UniProt Q99828). The experiment in a line: Primary qHTS for Identification of Calcium Integrin Binding Protein 1 (CIB1) Competitor (AID 1508620).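 Note: GST tagged CIB1 binding a fluorescein labelled alphaIIb integrin peptide tracer; top concentration of the series differs between compounds.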 Summed up: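 CIB1-GST (1 uM final) and compound incubated 15 min at room temperature before adding FITC-alphaIIb peptide tracer (100 nM final). Competition for binding read by fluorescence polarization (ex 480, em 540) after another 15 min at room temperature.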

The target of test [2] is Cytochrome P450 2D6 (Homo sapiens) (UniProt P10635). Kind of test: Cytochrome P450 family 2 subfamily D member 6 (CYP2D6) small molecule antagonists: luciferase biochemical (cell-free) qHTS assay (AID 1645840; active = well fitted curve in the direction sought with a large enough effect in the repeat runs; an effect the other way counts as inactive or inconclusive; note: nearly all actives have a fitted effect of over 55% in size; note: potency is the fitted concentration of half-maximal effect). A digest of the protocol:
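P450-Glo luminescent screen: recombinant CYP2D6 enzyme–proluciferin substrate mix preincubated with compound 10 min at room temperature, then NADPH regeneration added for 1 h at room temperature. Detection reagent added for 20 min; luciferin light read as relative luminescence units.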

Test [3] has as its target Cytochrome P450 2C9 (Homo sapiens) (UniProt P11712). The experiment in a line: Cytochrome P450 family 2 subfamily C member 9 (CYP2C9) small molecule antagonists: luciferase biochemical (cell-free) qHTS assay (AID 1645842; active = well fitted curve in the direction sought with a large enough effect in the repeat runs; an effect the other way counts as inactive or inconclusive; note: nearly all actives have a fitted effect of over 55% in size; note: potency is the fitted concentration of half-maximal effect). Summed up:
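Luminescence, after 20 min with luciferin detection reagent, reflected CYP2C9 turnover during a 1 h NADPH-driven reaction at 37C. Enzyme-substrate mix contained 0.4% bovine serum albumin and was preincubated with compound 10 min at room temperature.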

Test [4] in a line: Primary qHTS for inhibitors of nuclear receptor binding SET domain protein 2 (NSD2) in an isogenic RCH-ACV NSD2 p.E1099K mutant (9B) (AID 1645876). Note: nearly all actives have a fitted effect of over 70% in size. Note: potency is the fitted concentration of half-maximal effect.
Test [5] is described as follows: Primary qHTS for inhibitors of nuclear receptor binding SET domain protein 2 (NSD2) in an RCH-ACV wild type WT cells (2C) (AID 1645877). Note: nearly all actives have a fitted effect of over 70% in size. Note: potency is the fitted concentration of half-maximal effect.

Chain of Cytochrome P450 2C9 (Homo sapiens) (P11712 whole entry, looked up): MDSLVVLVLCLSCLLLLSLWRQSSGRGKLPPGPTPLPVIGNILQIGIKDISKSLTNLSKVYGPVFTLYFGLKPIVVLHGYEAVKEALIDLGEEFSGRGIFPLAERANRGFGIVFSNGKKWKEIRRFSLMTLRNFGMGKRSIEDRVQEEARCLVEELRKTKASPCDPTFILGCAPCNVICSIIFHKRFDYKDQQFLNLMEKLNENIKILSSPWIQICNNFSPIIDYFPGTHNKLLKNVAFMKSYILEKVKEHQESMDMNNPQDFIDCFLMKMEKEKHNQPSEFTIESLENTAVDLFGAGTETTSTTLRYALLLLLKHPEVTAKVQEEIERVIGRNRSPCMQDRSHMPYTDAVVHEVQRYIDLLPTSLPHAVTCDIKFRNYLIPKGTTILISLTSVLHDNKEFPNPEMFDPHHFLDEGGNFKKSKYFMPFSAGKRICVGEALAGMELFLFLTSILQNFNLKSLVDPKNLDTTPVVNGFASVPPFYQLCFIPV
Chain of Cytochrome P450 2D6 (Homo sapiens) (P10635 whole entry, looked up): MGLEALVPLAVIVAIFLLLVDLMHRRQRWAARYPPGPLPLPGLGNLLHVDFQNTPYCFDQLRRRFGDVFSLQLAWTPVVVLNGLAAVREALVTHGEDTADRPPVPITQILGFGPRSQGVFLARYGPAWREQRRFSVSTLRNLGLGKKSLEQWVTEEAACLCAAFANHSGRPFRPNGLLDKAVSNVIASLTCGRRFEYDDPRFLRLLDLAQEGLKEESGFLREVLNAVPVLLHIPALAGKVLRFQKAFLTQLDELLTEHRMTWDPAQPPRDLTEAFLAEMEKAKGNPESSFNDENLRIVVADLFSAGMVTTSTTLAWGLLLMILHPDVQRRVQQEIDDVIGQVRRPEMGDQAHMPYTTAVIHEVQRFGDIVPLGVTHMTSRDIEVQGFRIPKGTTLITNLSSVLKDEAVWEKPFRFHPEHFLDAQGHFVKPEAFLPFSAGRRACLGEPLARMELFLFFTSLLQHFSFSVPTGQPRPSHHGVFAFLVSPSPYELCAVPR
Chain of Calcium and integrin-binding protein 1 (Homo sapiens) (Q99828 whole entry, looked up): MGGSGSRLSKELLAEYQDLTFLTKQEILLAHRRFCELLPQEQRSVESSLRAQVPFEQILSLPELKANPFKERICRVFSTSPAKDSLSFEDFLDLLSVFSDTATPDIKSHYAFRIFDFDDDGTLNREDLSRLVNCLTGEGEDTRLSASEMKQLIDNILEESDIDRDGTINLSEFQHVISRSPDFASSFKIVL

Take `O=C(O)CC1CCC(c2ccc(NC(=O)c3nnc(Nc4ccc(F)c(F)c4)o3)cc2)CC1` (stereo not given): the Potency result in test [1], in test [2], in test [3], in test [4] and in test [5] was “inactive” throughout.
On to `Cc1nc2cc(-c3cc(F)cc(C#N)c3)ccc2s1`, for which the Potency entry in test [1], in test [2], in test [4] and in test [5] was “inactive” throughout. Besides, the Potency in test [3] was 10.7 µM (active).
Regarding `COc1cc2nc(=NC(=O)c3cccnc3)n3c(c2cc1OC)NCC3`, the Potency result in test [1], in test [2] and in test [3] was “inactive” throughout. Moreover, the Potency is 4.59 µM (active) in test [4] and 5.15 µM (active) in test [5].
As to `Cc1cccc(NC(=O)CN2CCC(c3ccccn3)CC2)c1`, the Potency entry in test [1], in test [4] and in test [5] was “inactive” in each case. Further, the Potency in test [2] is 13.5 µM (active); in test [3] it was 3.38 µM (active).
`COC(=O)[C@H](Cc1ccc([N+](=O)[O-])cc1)NC(=O)c1cccc2ccccc12`: the Potency entry in test [1], in test [4] and in test [5] was “inactive” in each case. In addition, the Potency in test [2] was 2.13 µM (active); in test [3], 3.79 µM (active).
Consider `CCCCCC(=O)N1CCC[C@H]1C(=O)N[C@@H](Cc1ccc(O)cc1)C(=O)OC` (Hexanoyl-Pro-Tyr-OMe), for which the Potency entry in test [1], in test [2], in test [4] and in test [5] was “inactive” throughout. Further, the Potency in test [3] was 2.39 µM (active).
With `CCOC(=O)C1=C(N)Oc2ccc(Cl)cc2C1C(C#N)C(=O)OCC` (stereo not given), the Potency entry in test [1], in test [4] and in test [5] was “inactive” throughout. The values for the Potency in test [2] and in test [3] were 16.9 µM (active) and 10.7 µM (active), respectively.
In the case of `CC1(C)Oc2ncnc(N)c2N=C1c1ccc(C2CCC(CC(=O)O)CC2)cc1` (stereo not given), the Potency entry in test [1], in test [2], in test [3], in test [4] and in test [5] was “inactive” throughout.
Take `Cc1oc(S(=O)(=O)N2CCCCC2)cc1NC(=O)Nc1ccccc1`: the Potency result in test [1], in test [4] and in test [5] was “inactive” in each case. For the same compound, the Potency in test [2] was 12 µM (active); in test [3], 6.01 µM (active).
As to `COc1ccc(CC(=O)NCc2ccccc2-c2ccccc2C(=O)NCCc2cccnc2)cc1`, the Potency result in test [1], in test [4] and in test [5] was “inactive” each time. The Potency is 10.7 µM (active) in test [2] and 2.68 µM (active) in test [3].
Take `O=C(Nc1ccccc1)Nc1ccc(-c2ccc(C(=O)C3CCCC3C(=O)O)cc2)cc1` (stereo not given): the Potency result in test [1], in test [2], in test [4] and in test [5] was “inactive” in each case. Besides, the Potency in test [3] is 16.9 µM (active).
Regarding `Nc1c(-c2ccccc2)nc(Cl)c2c(O)n[nH]c(=O)c12`, the Potency entry in test [1], in test [2], in test [4] and in test [5] was “inactive” in each case. In test [3], the Potency was 10.7 µM (active).
Turning to `N#Cc1cccc(-c2nc(-c3cccnc3)no2)c1`, the Potency result in test [1], in test [4] and in test [5] was “inactive” each time. The Potency in test [2] is 2.62 µM (active); in test [3], 4.65 µM (active).
Turning to `Nc1ncnc2c1c(COc1cccc(Cl)c1)nn2C1CCOCC1`, the Potency entry in test [1] and in test [2] was “inactive” each time. In addition, the Potency was 12 µM (active) in test [3], 14.8 µM (active) in test [4] and 16.6 µM (active) in test [5].
In the case of `CC(=O)N[C@H](Cc1c[nH]c2ccccc12)C(=O)OCc1cc(C(F)(F)F)cc(C(F)(F)F)c1`, the Potency result in test [1], in test [4] and in test [5] was “inactive” each time. Moreover, the results for the Potency in test [2] and in test [3] were 19 µM (active) and 1.9 µM (active), respectively.
For the compound `NC1=NC2(c3cc(NC(=O)c4ccc(F)cn4)ccc3F)COCC2CS1` (stereo not given), the Potency entry in test [1], in test [4] and in test [5] was “inactive” in each case. In addition, the figures for the Potency in test [2] and in test [3] were 4.77 µM (active) and 9.52 µM (active), respectively.
Turning to `CC(C(=O)Nc1cc(C#N)ccc1CCCC(=O)O)c1ccc(F)c2ccccc12` (stereo not given), the Potency entry in test [1], in test [2], in test [4] and in test [5] was “inactive” each time. For the same compound, in test [3], the Potency was 0.536 µM (active).
Turning to `CCOC(=O)C(CCc1ccccc1)NC1CCCN2CCCC(C(=O)O)N2C1=O` (stereo not given), the Potency entry in test [1], in test [2], in test [3], in test [4] and in test [5] was “inactive” throughout.
On to `Cc1oc2nc3c(c(NC(=O)CN4CCCC4=O)c2c1C)CCCC3`, for which the Potency entry in test [1], in test [2], in test [3], in test [4] and in test [5] was “inactive” in each case.
As to `Cn1cc(CCn2cnc(-c3cnn(C)c3)c2-c2ccc(C#N)cc2)cn1`, the Potency result in test [1], in test [2], in test [3], in test [4] and in test [5] was “inactive” in each case.
As to `c1cc(-c2cc(C3CCNCC3)[nH]n2)ccn1`, the Potency entry in test [1], in test [3], in test [4] and in test [5] was “inactive” in each case. Besides, the Potency in test [2] was 15.1 µM (active).
Regarding `CC(=O)Nc1cccc2c1c(Sc1ccc(Cl)cc1)c(C)n2CC(=O)O`, the Potency result in test [1], in test [2], in test [4] and in test [5] was “inactive” in each case. Further, the Potency in test [3] was 13.5 µM (active).
`Cc1c(C)c(NCC(=O)N(C)C2CCN(Cc3ccc(C(N)=O)cc3)CC2)c(C)c(C)c1N`: the Potency entry in test [1], in test [4] and in test [5] was “inactive” each time. Further, the Potency is 21.3 µM (active) in test [2] and 7.56 µM (active) in test [3].
With `Cc1onc(-c2ccccc2Cl)c1C(=O)N(C)c1ccc(Cl)cc1`, the Potency entry in test [1], in test [2], in test [4] and in test [5] was “inactive” throughout. For the same compound, the Potency in test [3] was 13.5 µM (active).
With `CCOC(=O)COc1ccc2c(c1)C[C@@H](NC[C@H](O)c1cccc(Cl)c1)CC2`, the Potency entry in test [1], in test [4] and in test [5] was “inactive” throughout. Besides, the Potency in test [2] was 0.756 µM (active); in test [3], 16.9 µM (active).
For `Cc1cn(C[C@H](N)C(=O)O)c(=O)n(Cc2ccsc2C(=O)O)c1=O`, the Potency entry in test [1], in test [2], in test [3], in test [4] and in test [5] was “inactive” each time.
Turning to `Cc1ccc(Cl)cc1N(CC(=O)Nc1c(F)cccc1F)S(C)(=O)=O`, the Potency entry in test [1], in test [2], in test [4] and in test [5] was “inactive” each time. The Potency in test [3] was 1.2 µM (active).
In the case of `COc1cccc(OC)c1-c1ccc(C[C@H](NC(=O)c2c(Cl)cccc2Cl)C(=O)O)cc1`, the Potency result in test [1], in test [2], in test [4] and in test [5] was “inactive” throughout. Besides, the Potency in test [3] is 13.5 µM (active).
Consider `COc1ccnc(CCc2nc3ncccc3[nH]2)c1`, for which the Potency result in test [1], in test [2], in test [3], in test [4] and in test [5] was “inactive” each time.
